Screening data as filed in PubChem BioAssay.
LASV entry inh – blocks Lassa virus binding to or entry into cells | Lassa virus pseudotype entry inhibition, cell reporter | Potency, µM (titrated, usually from 37.9 µM), without a hit: top-dose activity change, negative = inhibition, hits mostly inhibitors | 300,000 compounds, 1.2% hits | AID 540256; calls by dose curve; tested in HEK293 cells; note: potency is the fitted concentration of half-maximal effect; % is set by controls: 0 for no effect and ±100 for the full control effect; nearly all actives have a fitted effect of over 50% in size
HCV inhibitor – inhibitors of hepatitis C virus infection; Huh7.5.1 HCVcc-Cre infection, luciferase reporter, 44 h; Potency, µM (series often up to 41.8 µM), without a hit: at the top dose activity change, negative = inhibition, most hits filed as inhibitors; 340,000 compounds, 3.4% hits; AID 651820; note: potency is the fitted concentration of half-maximal effect; % is set by controls: 0 for no effect and ±100 for the full control effect
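Reporter virus HCVcc-Cre (~0.5 moi) infects cells exposed to compound; seeding density 1,000 cells/well with 4 h settling beforehand. Luminescence, 15 sec read, taken 44 h post-infection following a 15 min RT substrate incubation.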
FMDV antiviral – foot and mouth disease virus antiviral activity; Potency, µM (titrated, usually from 57.9 µM), for the others: at the top dose activity change, negative = inhibition, most hits filed as inhibitors; AID 1159524; FMDV antiviral cell-based qHTS; 410,000 compounds, 1.2% hits; calls by dose curve; tested in HEK293T cells; note: read-out not given here; potency is the fitted concentration of half-maximal effect; % is set by controls: 0 for no effect and ±100 for the full control effect; nearly all actives have a fitted effect of over 45% in size
HCMV inh – human cytomegalovirus inhibition; HFF cells, HCMV-luciferase reporter, 72 h; active compounds read low; activity change, negative = inhibition, % at 57.5 µM; 410,000 compounds, 4.5% hits; AID 1259415; in the data active = activity change below about -60%; inconclusive = no clear call, values can overlap the other calls; inactive = above about -39%; note: % is set by controls: 0 for no effect and ±100 for the full control effect
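Screen run at 2 compound doses on HFFs infected with reporter HCMV, MOI 1 PFU/cell. Luciferase activity from cell lysates at 72 h post infection gave inhibition relative to buffer-only and Salinomycin wells.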
Giardia FBPA inh-1 – inhibitors of Giardia lamblia fructose-1,6-bisphosphate aldolase. Potency, µM (top dose mostly 59.6 µM), inactives show at the top dose activity, negative = inhibition, most hits filed as inhibitors. 290,000 compounds, 0.71% hits. AID 2451. purified Giardia FBPA; note: potency is the fitted concentration of half-maximal effect; % is set by controls: 0 for no effect and ±100 for the full control effect; nearly all actives have a fitted effect of over 55% in size
Target sequence (A8B2U2 whole entry, looked up): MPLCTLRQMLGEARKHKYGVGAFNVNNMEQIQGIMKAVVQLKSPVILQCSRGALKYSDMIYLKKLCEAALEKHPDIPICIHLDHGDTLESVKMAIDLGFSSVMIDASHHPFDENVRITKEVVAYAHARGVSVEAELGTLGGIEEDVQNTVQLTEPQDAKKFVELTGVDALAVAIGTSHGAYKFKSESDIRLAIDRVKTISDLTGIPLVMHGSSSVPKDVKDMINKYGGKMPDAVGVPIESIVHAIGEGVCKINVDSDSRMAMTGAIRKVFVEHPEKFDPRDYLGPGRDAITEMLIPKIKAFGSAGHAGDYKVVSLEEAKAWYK
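Giardia FBPA (40 nM reagent) was preincubated 10 min at RT with compound (up to 57.5 uM final), then substrate plus GAPDH/TPI/NAD/arsenate coupling system with diaphorase/resazurin was added; resorufin fluorescence (525/598 nm) was read after 20 min.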
Marburg entry inh – inhibitors of Marburg virus binding or cell entry; Marburg virus pseudotyped entry inhibition, cell reporter; Potency, µM (titrated, usually from 37.8 µM), inactives show at the highest dose activity change, negative = inhibition, most hits filed as inhibitors; 300,000 compounds, 1.8% hits; AID 540276; calls by dose curve; tested in HEK293 cells; note: potency is the fitted concentration of half-maximal effect; % is set by controls: 0 for no effect and ±100 for the full control effect
Giardia growth – inhibitors of Giardia lamblia growth; Giardia lamblia trophozoite growth inhibition; Potency, µM (series often up to 57.5 µM), for inactives: top-dose activity change, negative = inhibition, actives largely listed as inhibitors; shares compounds with Giardia FBPA inh-1; AID 2785; 1,500 compounds, 5% hits;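 note: potency is the fitted concentration of half-maximal effect; trophozoites exposed to compound for 48 h at 37 °C; % is set by controls: 0 for no effect and ±100 for the full control effect; nearly all actives have a fitted effect of over 70% in size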
Mammalian tox – counter-screen for Giardia aldolase inhibitors: mammalian cell toxicity. Potency, µM (series often up to 57.5 µM), for inactives: at the top dose viability change, negative = toxicity, most hits filed as inhibitors. shares compounds with Giardia FBPA inh-1. mammalian cell viability counter-screen, qHTS. 1,500 compounds, 4% hits;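 note: Chinese hamster ovary cells used as mammalian cytotoxicity surrogate; viability measured as cellular ATP by luminescence; potency is the fitted concentration of half-maximal effect; compound exposure lasted 48 h before reading; % is set by controls: 0 for no effect and ±100 for the full control effect; nearly all actives have a fitted effect of over 60% in size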
Giardia FBPA inh-2 – confirmation of Giardia fructose-bisphosphate aldolase inhibitors. shares compounds with Giardia FBPA inh-1. purified Giardia aldolase enzyme activity, qHTS. Potency, µM (titrated, usually from 57.5 µM), without a hit: top-dose activity change, negative = inhibition, actives largely listed as inhibitors. 1,500 compounds, 5% hits; note: potency is the fitted concentration of half-maximal effect; % is set by controls: 0 for no effect and ±100 for the full control effect; nearly all actives have a fitted effect of over 45% in size
Rabbit FBPA inh – selectivity test for Giardia aldolase inhibitors: rabbit aldolase; shares compounds with Giardia FBPA inh-1; Rabbit muscle FBPA enzyme inhibition, selectivity counter-screen; Potency, µM (top dose mostly 57.5 µM), for inactives: top-dose activity, negative = inhibition, most hits filed as inhibitors; 1,500 compounds, 4% hits; AID 2794; note: potency is the fitted concentration of half-maximal effect; % is set by controls: 0 for no effect and ±100 for the full control effect; nearly all actives have a fitted effect of over 60% in size
Target sequence (P00883 whole entry, looked up): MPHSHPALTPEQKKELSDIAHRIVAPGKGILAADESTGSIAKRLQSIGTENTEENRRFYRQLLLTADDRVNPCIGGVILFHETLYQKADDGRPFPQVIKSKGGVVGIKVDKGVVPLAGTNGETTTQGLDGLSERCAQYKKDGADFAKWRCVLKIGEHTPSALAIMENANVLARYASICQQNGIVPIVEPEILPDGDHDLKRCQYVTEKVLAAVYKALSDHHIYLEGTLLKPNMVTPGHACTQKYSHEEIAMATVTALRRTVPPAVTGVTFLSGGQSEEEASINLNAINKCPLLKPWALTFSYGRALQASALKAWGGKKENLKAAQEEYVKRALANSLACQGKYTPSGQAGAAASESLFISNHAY
GAPDH coupling – counter-screen for Giardia aldolase inhibitors: GAPDH coupling enzyme | shares compounds with Giardia FBPA inh-1 | GAPDH coupling enzyme counterscreen, biochemical, qHTS | Potency, µM (series often up to 57.5 µM), without a hit: at the top dose activity change, negative = inhibition, hits mostly inhibitors | 1,500 compounds, 6% hits | AID 2795; note: potency is the fitted concentration of half-maximal effect; % is set by controls: 0 for no effect and ±100 for the full control effect; nearly all actives have a fitted effect of over 55% in size
G2M arrest HeLa – inducers of G2/M cell cycle arrest in HeLa cells. shares compounds with Marburg entry inh. HeLa cell cycle G2/M arrest, Hoechst DNA content imaging. Potency, µM, actives largely listed as inhibitors. 25 compounds, 60% hits. AID 2441
WI-38 cytotox – WI-38 cytotoxicity of perinucleolar compartment inhibitors. WI-38 normal lung fibroblasts, ATPLite luminescence ATP viability, 24 h. 120 tested, under 10 active. AID 2729. shares compounds with Marburg entry inh. Potency, µM (series often up to 46.1 µM), inactives show at the highest dose activity change, negative = cytotoxicity, actives largely listed as inhibitors
PNC inh conf – confirmation of perinucleolar compartment assembly inhibitors. shares compounds with Marburg entry inh. PC3M PTB-GFP, PNC prevalence imaging, 16 h. Potency, µM (highest dose often 46.1 µM), for inactives: at the top dose activity, negative = PNC inhibition, most hits filed as inhibitors. 120 compounds, 50% hits. AID 2730
PC3M caspase – PC3M caspase 3/7 activation by PNC inhibitor hits; shares compounds with Marburg entry inh; PC3M-GFP caspase 3/7 activation, luminescence, 24 h; activity change, positive = activation, % at 46.1 µM; 120 tested, under 10 active
HCV confirm – confirmation of hepatitis C virus inhibitors | shares compounds with HCV inhibitor | HCVcc-Cre infectious virus cell assay, luciferase, inhibition | Potency, µM (series often up to 41.8 µM), without a hit: at the top dose activity, negative = inhibition, most hits filed as inhibitors | 640 compounds, 78% hits | AID 720575; note: potency is the fitted concentration of half-maximal effect; nearly all actives have a fitted effect of over 80% in size
HCV host tox – host cell cytotoxicity counter-screen for HCV inhibitors; AID 720576; Potency, µM (titrated, usually from 41.8 µM), for the others: at the highest dose activity change, negative = cytotoxicity, most hits filed as inhibitors; 640 compounds, 22% hits; HCV host cell line cytotoxicity counterscreen; shares compounds with HCV inhibitor;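 note: potency is the fitted concentration of half-maximal effect; 44 h compound exposure; % is set by controls: 0 for no effect and ±100 for the full control effect; nearly all actives have a fitted effect of over 55% in size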
Active calls of the source: *; [ ] = remark or other dose. Rows were chosen to be rich in hits. Some 8.3% of all compounds tested hit in one or more screens of this group. Unless noted, calls come from the whole dose curve; as a rule, active = well fitted curve in the direction sought with a large enough effect; inconclusive = small, poorly fitted or top-dose-only effect, or another doubt; inactive = no such curve, though single readings can be large; an effect the other way counts as inactive or inconclusive.

For Cc1c2ccncc2c(C)c2c1[nH]c1ccccc12 the results were LASV entry inh 6.51µM*, HCV inhibitor inconclusive, FMDV antiviral -21.2%, Giardia FBPA inh-1 -7.9%, Marburg entry inh 4.11µM*, G2M arrest HeLa inconclusive, WI-38 cytotox -5.8%, PNC inh conf inconclusive and PC3M caspase 2.7.
For C=CCc1ccc(OCCOc2cccc3ccc(C)nc23)c(OC)c1 the results were LASV entry inh -9.1%, HCV inhibitor 8.91µM*, FMDV antiviral -9.8%, HCMV inh 117.6, Giardia FBPA inh-1 11.2µM*, Marburg entry inh inconclusive, Giardia growth inconclusive, Mammalian tox -19.5%, Giardia FBPA inh-2 -22.5%, Rabbit FBPA inh -12.8%, GAPDH coupling -9.5%, HCV confirm 12.5µM* and HCV host tox 23.7%.
Screening Cc1ccc(S(=O)(=O)N(C)c2ccc(OCC(=O)Nc3nc4ccccc4s3)cc2)cc1 returned LASV entry inh inconclusive, HCV inhibitor inconclusive, FMDV antiviral inconclusive, HCMV inh -80.5*, Giardia FBPA inh-1 -0.5%, Marburg entry inh 14.6µM*, WI-38 cytotox -19.5%, PNC inh conf inconclusive and PC3M caspase -9.8.
`COc1ccc2oc(=O)cc(CN3CCN(c4ccc(F)cc4)CC3)c2c1` gave LASV entry inh -8.0%[46.1 µM], FMDV antiviral inconclusive, HCMV inh -16.7 and Marburg entry inh inconclusive.
O=C1CCCC/C1=C/Nc1cccc(C(F)(F)F)c1 was read as LASV entry inh 0.1%, HCV inhibitor 2.2%, FMDV antiviral 37.0%, HCMV inh -29.4, Giardia FBPA inh-1 -21.1% and Marburg entry inh 1.0%.
COc1cc(OC)c2c(c1C(CCN1CCCC1)c1ccc(N(C)C)cc1)OC(=O)CC2c1ccc(N(C)C)cc1 (centres undefined) was read as Giardia FBPA inh-1 -6.3%.
Screening Cc1cccc(-n2c(SCC(=O)Nc3ncc(Cl)cc3Cl)nc3ccccc32)c1 returned LASV entry inh 0.82µM*, HCV inhibitor 11.2µM*, FMDV antiviral 0.0%, HCMV inh -99.3*, Giardia FBPA inh-1 -1.0%, Marburg entry inh 1.16µM*, WI-38 cytotox -15.0%, PNC inh conf 5.01µM* and PC3M caspase -3.9.
`Cc1ccc(C(C)C)c(OCc2ccc(C(=O)N/N=C/c3ccc(O)cc3O)cc2)c1` gave LASV entry inh inconclusive, HCV inhibitor 3.16µM*, FMDV antiviral 0.0%, HCMV inh -96.7*, Giardia FBPA inh-1 -6.0%, Marburg entry inh 6.31µM*, WI-38 cytotox -6.7%, PNC inh conf inconclusive and PC3M caspase -1.9.
C/C(=N\NC(=S)NCc1ccccc1)c1ccccc1 was read as LASV entry inh inconclusive, HCV inhibitor 0.3%, FMDV antiviral 18.0%, HCMV inh 139.3, Giardia FBPA inh-1 15.4% and Marburg entry inh inconclusive.
Screening Cc1cc(=O)[nH]c(N=N/C(=N/Nc2ccccc2C)c2ccccc2)n1 returned LASV entry inh 3.98µM*, HCV inhibitor inconclusive, FMDV antiviral -9.0%, HCMV inh -85.8*, Giardia FBPA inh-1 -7.0%, Marburg entry inh 0.794µM*, WI-38 cytotox -6.9%, PNC inh conf inconclusive and PC3M caspase -8.4.
Screening Cc1cc(N/N=C/c2ccc(Cl)cc2Cl)nc(NCc2ccccc2)n1 returned LASV entry inh -16.5%, HCV inhibitor inconclusive, FMDV antiviral 0.0%, HCMV inh -24.9, Giardia FBPA inh-1 4.2% and Marburg entry inh inconclusive.
For COc1ccc(S(=O)(=O)NCCCC(=O)Nc2ccc(Sc3ccc(N)cc3)cc2)cc1 the results were Giardia FBPA inh-1 -0.8%.
COc1cc([C@@H]2c3cc4c(cc3[C@H](O)C3COC(=O)[C@@H]32)OCO4)cc(OC)c1OC (some centres undefined) was read as LASV entry inh inconclusive, Giardia FBPA inh-1 -1.2%, Marburg entry inh inconclusive and G2M arrest HeLa 0.0224*.
